This is part of a sample that, as a whole, favours compounds with a hit. Of some 83,000 tested, about 20% had one in any assay.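 In brief: 96-well plates, 48 h treatment, single concentration, percent growth endpoint.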 A number with no mark means an inactive call. Active and inactive are the calls of the source. How the source made its calls: active means growth percent below 10; inactive means the rest.
Key:
Test in all cases: NCI-60 one-dose screen, 48 h (100 = growth as untreated, 0 = no growth, -100 = all killed)
Conditions in all cases: 10 µM unless noted
[1] = tested on: NCI-H23 lung
[2] = tested on: NCI-H226 lung
[3] = tested on: NCI-H322M lung
[4] = tested on: HOP-62 NSCLC
[5] = tested on: NCI-H460 lung
[6] = tested on: HOP-92 NSCLC
[7] = tested on: NCI-H522 lung
[8] = tested on: A549/ATCC NSCLC
[9] = tested on: 786-0 renal
[10] = tested on: COLO 205 colon
[11] = tested on: DU-145 prostate
[12] = tested on: K-562 leukemia
[13] = tested on: MALME-3M melanoma
[14] = tested on: MDA-MB-231 breast
[15] = tested on: RXF 393 renal
[16] = tested on: SF-268 CNS
[17] = tested on: SF-539 CNS
[18] = tested on: UACC-257 melanoma
[19] = tested on: M14 melanoma

## COc1ccc(-c2nc3ccc(Cc4ccc5nc(-c6ccc(OC)cc6)[nH]c5c4)cc3[nH]2)cc1
[1]
  growth: -17.9% (active)
[2]
  growth: 90.6%
[3]
  growth: 97.7%
[4]
  growth: 49.1%
[5]
  growth: 69.1%
[6]
  growth: 77.9%
[7]
  growth: -13.4% (active)
[8]
  growth: 48.5%
[9]
  growth: 89.5%
[10]
  growth: 5.61% (active)
[11]
  growth: 64.6%
[12]
  growth: 13.4%
[13]
  growth: -13.1% (active)
[14]
  growth: 17.3%
[15]
  growth: 93.9%
[16]
  growth: 6.83% (active)
[17]
  growth: 56.6%
[18]
  growth: -20% (active)
[19]
  growth: 40.1%

## CCOC(=O)C(Nc1ccccc1)C(=O)OCC
[1]
  growth: 108%
[2]
  growth: 99.6%
[3]
  growth: 88.1%
[4]
  growth: 101%
[5]
  growth: 115%
[6]
  growth: 72.9%
[7]
  growth: 102%
[8]
  growth: 100%
[9]
  growth: 110%
[10]
  growth: 119%
[11]
  growth: 122%
[12]
  growth: 92.4%
[13]
  growth: 93.2%
[14]
  growth: 105%
[15]
  growth: 114%
[16]
  growth: 122%
[17]
  growth: 111%
[18]
  growth: 112%
[19]
  growth: 103%

## CCCc1cc2c(cc1CN(Cc1cc3c(cc1CCC)OCO3)C(=N)OCC)OCO2
[1]
  growth: 79.8%
[2]
  growth: 86.4%
[3]
  growth: 91.9%
[4]
  growth: 83.7%
[5]
  growth: 75.5%
[6]
  growth: 55%
[7]
  growth: 54.2%
[8]
  growth: 71.8%
[9]
  growth: 89.7%
[10]
  growth: 93.6%
[11]
  growth: 97.6%
[12]
  growth: 63.4%
[13]
  growth: 82.8%
[14]
  growth: 77.8%
[15]
  growth: 106%
[16]
  growth: 79.2%
[17]
  growth: 112%
[18]
  growth: 83.9%
[19]
  growth: 85.9%

## COc1ccc2[nH]c(O)c(/C=c3/ccc4c(c3)N=C(c3ccc(F)cc3)N=4)c2c1
[1]
  growth: 71.7%
[2]
  growth: 85.4%
[3]
  growth: 49.4%
[4]
  growth: 34.2%
[5]
  growth: 36.9%
[6]
  growth: 4.86% (active)
[7]
  growth: 81%
[8]
  growth: 37.6%
[9]
  growth: -30.1% (active)
[10]
  growth: 72.9%
[11]
  growth: 67.6%
[12]
  growth: 57.7%
[13]
  growth: -18.6% (active)
[14]
  growth: 83.2%
[15]
  growth: 11.5%
[16]
  growth: 83.2%
[17]
  growth: 80.3%
[18]
  growth: 82.5%
[19]
  growth: 68.4%

## CCCN(CCC)CC(O)COc1ccccc1C(=O)Nc1ccccc1 (centres undefined)
[1]
  growth: 90.9%
[2]
  growth: 78.9%
[3]
  growth: 119%
[4]
  growth: 66.5%
[5]
  growth: 97.6%
[6]
  growth: 84.2%
[7]
  growth: 55.8%
[8]
  growth: 40.4%
[9]
  growth: 88%
[10]
  growth: 46.1%
[11]
  growth: 96.8%
[12]
  growth: 22.3%
[13]
  growth: 62%
[14]
  growth: 96.5%
[15]
  growth: 52.5%
[16]
  growth: 73.8%
[17]
  growth: 77.3%
[18]
  growth: 61.5%
[19]
  growth: 69.3%

## CCCCNCC(O)c1cc2c(Cl)cc(Cl)cc2c2cc(C(F)(F)F)ccc12 (centres undefined)
[1]
  growth: -72.9% (active)
[2]
  growth: -69.4% (active)
[3]
  growth: -82.8% (active)
[4]
  growth: -80.8% (active)
[5]
  growth: -73.9% (active)
[6]
  growth: -89.5% (active)
[7]
  growth: -78.7% (active)
[8]
  growth: -83.3% (active)
[9]
  growth: -71.2% (active)
[10]
  growth: -76.8% (active)
[11]
  growth: -98% (active)
[12]
  growth: -69.1% (active)
[13]
  growth: -60.8% (active)
[14]
  growth: -74.8% (active)
[15]
  growth: -94.7% (active)
[16]
  growth: -80.5% (active)
[17]
  growth: -81.7% (active)
[18]
  growth: -72.4% (active)
[19]
  growth: -86.5% (active)

## COc1ccc(-c2cnc3ccnn3c2-c2cc(OC)c(OC)c(OC)c2)cc1
[1]
  growth: 42.7%
[2]
  growth: 65.5%
[3]
  growth: 55.8%
[4]
  growth: 40%
[5]
  growth: 11.1%
[6]
  growth: 103%
[7]
  growth: 10.1%
[8]
  growth: 46.8%
[9]
  growth: 40.3%
[10]
  growth: -31.2% (active)
[11]
  growth: 20%
[12]
  growth: 5.43% (active)
[13]
  growth: 67.5%
[14]
  growth: 50.3%
[15]
  growth: 1.8% (active)
[16]
  growth: 53.3%
[17]
  growth: -13.4% (active)
[18]
  growth: 58.4%
[19]
  growth: 21.5%

## C/C(=N\OC(=O)Nc1ccccc1)c1ccccc1
[1]
  growth: 105%
[2]
  growth: 95.2%
[3]
  growth: 99.1%
[4]
  growth: 118%
[5]
  growth: 103%
[6]
  growth: 126%
[7]
  growth: 98.6%
[8]
  growth: 88.3%
[9]
  growth: 99.3%
[10]
  growth: 114%
[11]
  growth: 97.1%
[12]
  growth: 96.6%
[13]
  growth: 107%
[14]
  growth: 107%
[15]
  growth: 87.2%
[16]
  growth: 104%
[17]
  growth: 105%
[18]
  growth: 102%
[19]
  growth: 103%

## Fc1cnccc1-c1nc2ccc3[nH]ncc3c2c2c1CCCC2
[1]
  growth: 31.9%
[2]
  growth: 30%
[3]
  growth: 29.5%
[4]
  growth: 21%
[5]
  growth: 25.8%
[6]
  growth: 40.7%
[7]
  growth: 18.8%
[8]
  growth: 14.6%
[9]
  growth: 28.1%
[10]
  growth: 17.6%
[11]
  growth: 24.1%
[12]
  growth: 30.9%
[13]
  growth: 44.2%
[14]
  growth: 51.2%
[15]
  growth: -23.9% (active)
[16]
  growth: 31.9%
[17]
  growth: 5.76% (active)
[18]
  growth: 63%
[19]
  growth: 26%

## c1ccc(C(Nc2ccccn2)(c2ccccc2)c2ccccc2)cc1
[1]
  growth: 74.6%
[2]
  growth: 72.6%
[3]
  growth: 64.8%
[4]
  growth: 99%
[5]
  growth: 79.9%
[6]
  growth: 4.44% (active)
[7]
  growth: 70.7%
[8]
  growth: 65.9%
[9]
  growth: 81.4%
[10]
  growth: 90%
[11]
  growth: 85.6%
[12]
  growth: 56%
[13]
  growth: 109%
[14]
  growth: 66.8%
[15]
  growth: 82.9%
[16]
  growth: 99.5%
[17]
  growth: 86.4%
[18]
  growth: 97.4%
[19]
  growth: 87.9%

## CCN(CC)CCCC(C)N/C(c1cccc(OC)c1)=c1\c(=O)[nH]n(-c2c3ccccc3nc3ccccc23)c(=O)\c1=C(/NC(C)CCCN(CC)CC)c1cccc(OC)c1 (centres undefined)
[1]
  growth: -26.3% (active)
[2]
  growth: -25.2% (active)
[3]
  growth: -37.7% (active)
[4]
  growth: -22.5% (active)
[5]
  growth: -34.1% (active)
[6]
  growth: -70% (active)
[7]
  growth: -85.6% (active)
[8]
  growth: -59.2% (active)
[9]
  growth: 3.27% (active)
[10]
  growth: -90.1% (active)
[11]
  growth: -13.5% (active)
[12]
  growth: -22.1% (active)
[13]
  growth: -93.9% (active)
[14]
  growth: -51.9% (active)
[15]
  growth: -78.3% (active)
[16]
  growth: -48.8% (active)
[17]
  growth: -91.5% (active)
[18]
  growth: -95.5% (active)
[19]
  growth: -80% (active)

## CN(CCO)c1ccc(N2Cc3ccccc3OC3=C2C(=O)c2c(O)ccc(O)c2C3=O)cn1
[1]
  growth: -66.5% (active)
[2]
  growth: 0.236% (active)
[3]
  growth: -0.583% (active)
[4]
  growth: -46.3% (active)
[5]
  growth: -51.2% (active)
[6]
  growth: -71.9% (active)
[7]
  growth: -49.8% (active)
[8]
  growth: -18.9% (active)
[9]
  growth: -91.2% (active)
[10]
  growth: -81.8% (active)
[11]
  growth: -98.8% (active)
[12]
  growth: -1.58% (active)
[13]
  growth: -86.1% (active)
[14]
  growth: -90.2% (active)
[15]
  growth: -96.6% (active)
[16]
  growth: -59.7% (active)
[17]
  growth: -68.9% (active)
[18]
  growth: -91.6% (active)
[19]
  growth: -89% (active)

## CN(C)c1ccc(N2Cc3ccccc3OC3=C2C(=O)c2c(O)ccc(O)c2C3=O)cn1
[1]
  growth: -36.7% (active)
[2]
  growth: 6.21% (active)
[3]
  growth: -7.76% (active)
[4]
  growth: -45.8% (active)
[5]
  growth: 1.55% (active)
[6]
  growth: -65.2% (active)
[7]
  growth: -54.2% (active)
[8]
  growth: -19.7% (active)
[9]
  growth: -88.9% (active)
[10]
  growth: -81.9% (active)
[11]
  growth: -97.3% (active)
[12]
  growth: -20.8% (active)
[13]
  growth: -76.9% (active)
[14]
  growth: -93.6% (active)
[15]
  growth: -87% (active)
[16]
  growth: -32.5% (active)
[17]
  growth: -63% (active)
[18]
  growth: -89.9% (active)
[19]
  growth: -88.6% (active)

## Fc1cc(-c2nnc3sc(-c4ccc(Cl)cc4)nn23)c(Cl)cc1Cl
[1]
  growth: 91.6%
[2]
  growth: 93.2%
[3]
  growth: 82.3%
[4]
  growth: 116%
[5]
  growth: 103%
[6]
  growth: 74.8%
[7]
  growth: 82.8%
[8]
  growth: 93.8%
[9]
  growth: 95.3%
[10]
  growth: 106%
[11]
  growth: 107%
[12]
  growth: 116%
[13]
  growth: 62%
[14]
  growth: 88.3%
[15]
  growth: 97.4%
[16]
  growth: 98%
[17]
  growth: 107%
[18]
  growth: 103%
[19]
  growth: 102%

## COc1ccc(Sc2[nH]c(C=O)c3ccccc23)cc1
[1]
  growth: 73.3%
[2]
  growth: 72.5%
[3]
  growth: 46.8%
[4]
  growth: 71%
[5]
  growth: 6.72% (active)
[6]
  growth: 53.8%
[7]
  growth: 75.2%
[8]
  growth: 34.5%
[9]
  growth: 70.1%
[10]
  growth: -0.0496% (active)
[11]
  growth: 74.6%
[12]
  growth: -0.59% (active)
[13]
  growth: 91.8%
[14]
  growth: 49.3%
[15]
  growth: 6.64% (active)
[16]
  growth: 78%
[17]
  growth: 64.9%
[18]
  growth: 91.4%
[19]
  growth: 76.6%

## CCOP(=O)(O)OP(=O)(O)OCC
[1]
  growth: 104%
[2]
  growth: 103%
[3]
  growth: 98.1%
[4]
  growth: 103%
[5]
  growth: 103%
[6]
  growth: 98.6%
[7]
  growth: 82.5%
[8]
  growth: 106%
[9]
  growth: 99.4%
[10]
  growth: 103%
[11]
  growth: 105%
[12]
  growth: 89%
[13]
  growth: 98.1%
[14]
  growth: 112%
[15]
  growth: 118%
[16]
  growth: 100%
[17]
  growth: 105%
[18]
  growth: 105%
[19]
  growth: 100%
